From PubChem BioAssay
TDP1 block: blocks human tyrosyl-DNA phosphodiesterase 1. recombinant TDP1, AlphaScreen DNA substrate cleavage. Potency, µM (highest dose often 130 µM), for the others: top-dose activity change, negative = inhibition, usual class: inhibitors. 0.28% of 350,000 active. AID 485290; further: on the % scale 0 is the no-effect control and ±100 the full control effect; nearly all actives have a fitted effect of over 40% in size
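Signal: AlphaScreen proximity between streptavidin donor and anti-FITC acceptor beads on intact substrate. Reaction: Tdp1 1 nM, substrate 15 nM final, 5 min RT after 15 min compound preincubation.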
TDP1 cell noCPT: qHTS for Inhibitors of human tyrosyl-DNA phosphodiesterase 1 (TDP1): qHTS in cells in absence of CPT. 15% of 420,000 active. AID 686978, 2013. Potency, µM (series often up to 46.2 µM), without a hit: top-dose activity change, negative = growth inhibition, usual class: inhibitors. DT40 Tdp1-/- hTDP1 cells, no CPT, ATP luminescence, 48 h; further: on the % scale 0 is the no-effect control and ±100 the full control effect; nearly all actives have a fitted effect of over 55% in size
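Compound effects on proliferation are scored in DT40 Tdp1-/-;hTDP1 cells in the absence of CPT. ATP levels (CellTiter-Glo luminescence) are recorded after a ≥48 hr, 37 °C incubation.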
DT40 TDP1 CPT: growth inhibition of DT40 Tdp1-/-;hTDP1 cells with camptothecin (screen for TDP1 inhibitors); chicken DT40 Tdp1-/-;hTDP1 cells + 20 nM CPT, ATP luminescence, 48 h; Potency, µM (highest dose often 46.2 µM), for the others: at the top dose activity change, negative = growth inhibition, hits mostly inhibitors; 12% of 420,000 active; AID 686979; further: on the % scale 0 is the no-effect control and ±100 the full control effect; nearly all actives have a fitted effect of over 55% in size
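Chicken DT40 Tdp1-/- cells complemented with human TDP1, 400 cells/well, exposed to compounds plus 20 nM camptothecin for at least 48 h at 37 C; viability read as ATP content by CellTiter-Glo luminescence.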
ClpP mod: qHTS Assay for Activators of ClpP. Potency, µM (titrated, usually from 57.5 µM), without a hit: at the top dose activity change, negative = active. 1.9% of 340,000 active. ATP-dependent Clp protease proteolytic subunit (Bacillus subtilis (strain 168)), P80244. purified B. subtilis ClpP, FRET peptide cleavage, 20 min; active means well fitted falling curve with a large enough effect; inconclusive means small, poorly fitted or top-dose-only effect; inactive means no such curve, though single readings can be large or run the other way; further: the source files actives as falling curves though it sought activators and does not explain the sign; nearly all actives have a fitted effect of over 65% in size
Target sequence (P80244 whole entry, looked up): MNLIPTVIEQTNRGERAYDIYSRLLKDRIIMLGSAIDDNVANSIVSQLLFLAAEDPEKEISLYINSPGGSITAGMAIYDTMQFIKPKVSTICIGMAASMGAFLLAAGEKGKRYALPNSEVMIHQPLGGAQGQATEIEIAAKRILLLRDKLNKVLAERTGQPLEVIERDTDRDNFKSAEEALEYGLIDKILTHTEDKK
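Purified B. subtilis ClpP, 10 microg/mL final in Tris/HCl pH8 with KCl, BSA, glycerol and Tween-20, cleaved an Abz/nitrotyrosine-quenched decapeptide. Fluorescence (ex 320, em 430) was read at 0 and 20 min at room temperature. Delta was normalized to 5.8 microM ADEP and DMSO/no-enzyme controls.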
Starred values were filed as active, the others as inactive; ? = inconclusive; / = not tested or not shown; ! = repeats disagree; [ ] = another dose, or the depositor's remark. Shown are actives, neighbours in structure and some others; about 17% of the full set was active somewhere. Unless noted, the call rests on the fitted dose curve; in most records, active means well fitted curve in the direction sought with a large enough effect; inconclusive means small, poorly fitted or top-dose-only effect, or another doubt; inactive means no such curve, though single readings can be large; an effect the other way counts as inactive or inconclusive. Potency means the concentration at half of the fitted maximal effect.

SMILES	TDP1 block	TDP1 cell noCPT	DT40 TDP1 CPT	ClpP mod
CC(=O)Oc1ccccc1/C=C/c1ccc2ccccc2[n+]1C	0%	16µM*	21µM*	-18%
Cc1noc2ncnc(NCCc3ccccc3)c12	2%	6.5µM*	7.3µM*	-2%
O=S(=O)(Nc1ccc(F)c(C(F)(F)F)c1)c1ccc(N2CCCCS2(=O)=O)cc1	4%	12µM*	21µM*	-2%
CCOC(=O)N1CCN(S(=O)(=O)c2ccc(C(=O)Nc3nnc(CSC)o3)cc2)CC1	8%	-18%	21%	-1%
COc1ccc(-c2onc(C)c2C)cc1S(=O)(=O)NCc1ccc(C)o1	0%	3.3µM*	2.9µM*	-2%
COc1cc2ccc3c(CCN(C)C)cc(OC)c(OC)c3c2cc1OC	/	?	-12%	-29%
CCN1C(=O)[C@H]2[C@@H](c3ccc(C)cc3)N[C@]3(CCCN(Cc4cccn4C)C3=O)[C@H]2C1=O	/	?	-15%	-3%
COc1ccc(C(C)=O)c(OCC(=O)NCCC2=CCCCC2)c1	/	0.58µM*	-75%	0%
O=C(C1CCCN(c2ncnc3c2nc2n3CCCCC2)C1)N1CCN(c2cccc(Cl)c2)CC1 (stereo not drawn)	6%	18µM*	23µM*	-1%
COc1ccc(NC(=O)CN(Cc2ccco2)Cc2ccco2)cc1S(=O)(=O)N1CCCCC1	3%[56.1 µM]	?	23µM*	-2%
CN(CC(=O)Nc1ccccc1Cl)C(=O)c1ccc(N2CCCCCC2)c([N+](=O)[O-])c1	8%	18µM*	23µM*	2%
O=C(CSc1nnc(-c2ccc3c(c2)OCO3)o1)Nc1ncc(Cl)cc1Cl	3%	21µM*	21µM*	-4%
CCOC(=O)c1cccc(NC(=O)CCc2c(C)nn(-c3ccc(N4CCCC4)nn3)c2C)c1	5%	21µM*	?	-5%
COc1cc(/C=C(\C#N)c2ccccn2)ccc1OCC(=O)Nc1ccc(Br)cc1	6%	-2%	0%	1%
CCOc1ccc(S(=O)(=O)N(CC)CC(=O)N2CCOCC2)cc1C	1%	-17%	-2%	/
CCc1ccc(NC(=O)[C@H](CSCc2ccccc2)N2Cc3ccccc3C2=O)cc1	2%	?	-20%	-3%
O=C(NCc1ccccc1)N1CCn2c(nc3ccccc32)C1	-2%[56.1 µM]	-3%	-3%	32µM*
COc1ccc(Br)cc1/C=C/C(=O)c1ccc(NC(C)=O)cc1	-3%	4.1µM*	5.8µM*	-3%
COc1ccc(-c2c(NC(=O)c3ccco3)n(-c3ccc(C)cc3)nc(C)c2=O)cc1	/	-9%	-7%	-7%
COC(=O)c1ccc(COc2ccccc2/C=C(\C#N)C(=O)Nc2c(C)cccc2C)cc1	0%	13µM*	13µM*	?
Cc1ccc(NCc2ccccc2O)cc1C	9%	-28%	?	/
COc1cc2[nH]c(=O)n(CCC(=O)N3CC=C(c4ccccc4)CC3)c(=O)c2cc1OC	5%	-3%	2%	?
COc1ccccc1CCC(=O)N1CCN(S(=O)(=O)c2cccc(F)c2)CC1	0%	-10%	-3%	-1%
COc1ccc(NC(=O)c2ccc(-c3ccc([N+](=O)[O-])cc3)o2)cc1OC	7%	16µM*	13µM*	-1%
C/C(=N\NC(=O)c1csc(C)c1C)c1ccc(C)s1	6%	2.9µM*	2.6µM*	-2%
SMILES	TDP1 block	TDP1 cell noCPT	DT40 TDP1 CPT	ClpP mod
CC(=O)Nc1ccc(NC(=O)c2ccc(NC(=O)c3ccccc3)cc2)cc1	2%	11%	11%	1%
CC(I)CCC(C)[n+]1cccc(I)c1 (stereo not drawn)	/	4%	15%	-1%
Cc1cc(NC(=O)C(=O)NCCN2CCN(S(C)(=O)=O)CC2)ccc1Br	5%	?	?	/
CC(=O)Nc1nc(-c2ccc([N+](=O)[O-])cc2)cs1	-5%	?	?	1%
CCC(C)C(=O)Nn1c(C2CC2)nc2cc(OC)c(OC)cc2c1=O (stereo not drawn)	1%	-3%	-14%	-6%
Cn1c(=O)[nH]c(=O)c2c1nc(CN1CCN(c3ccccc3F)CC1)n2Cc1ccc(F)cc1	9%	-27%	-25%	0%
OC[C@@H]1CN(Cc2ccc3c(c2)OCO3)C[C@H](n2cnc3c(N4CCN(c5ccccc5)CC4)ncnc32)O1	/	?	18µM*	-11%
COC(=O)c1ccc(NC(=O)CC2C(=O)N(c3cccc(OC)c3)C(=O)N2Cc2ccco2)cc1 (stereo not drawn)	6%	?	16µM*	-1%
COc1ccc(NC(=O)Nc2ccc(Cc3ccncc3)cc2)c(OC)c1	5%	7%	3%	-19%
O=C(/C=C/c1ccccc1)NCCc1ccccc1	/	12µM*	9.2µM*	4%
COc1ccccc1CNC(=O)C(=O)NCC(c1cccnc1)N1CCN(c2ccc(F)cc2)CC1 (stereo not drawn)	6%	13µM*	12µM*	-2%
CCc1nc(N2CCN(C(=O)c3ccco3)CC2)c(C#N)c2c1COC(C)(C)C2	2%	?	?	3%
Cc1ccc(OC(=O)COc2ccccc2)c(-n2nc3ccccc3n2)c1	/	-18%	6%	32µM*
OC(c1ccc(F)c(F)c1)c1nc(-c2csc3ccccc23)cs1 (stereo not drawn)	/	?	23µM*	-2%
Cc1nc2ccc(NC(=O)c3ccc(Cl)c([N+](=O)[O-])c3)cc2s1	-1%	?	-22%	2%
Cc1ccc(-c2nc(C)c(CCNS(=O)(=O)c3ccc(F)c(C(F)(F)F)c3)s2)cc1	2%	/	/	4%
CN1CCN(C(c2cccnc2)c2ccc3cccnc3c2O)CC1 (stereo not drawn)	-4%	16µM*	?	-1%
CCC(C)c1ccc(S(=O)(=O)N2CCN(C(=O)c3ccc(Cl)c(S(=O)(=O)N4CCOCC4)c3)CC2)cc1 (stereo not drawn)	/	18µM*	?	0%
COc1cccc(C2=C(C(C)=O)Sc3nncn3N2C(C)=O)c1	5%	23µM*	?	2%
COc1cc(C(=O)O/N=C(\N)c2ccccn2)cc(OC)c1OC	/	?	?	0%
COc1ccc(NC(=O)N2CCN(c3nc4ccccc4n3C(C)C)CC2)cc1	5%	-28%	?	/
O=C(c1ccc(Cl)nc1)N1CCN(S(=O)(=O)c2ccc(Cl)cc2)CC1	-1%	?	?	/
C#CC(C)(CC)NC(=O)c1cc2cccc(CC=C)c2oc1=O (stereo not drawn)	1%	?	-34%	-29%
OCC1OC(n2cnc3c(NO)ncnc32)C(O)C1O (stereo not drawn)	3%	5µM*	0.89µM*	4%
CCC(C(=O)NCc1ccncc1)c1ccccc1 (stereo not drawn)	3%	-6%	2%	/
NC(=O)C1CCN(c2ccnc3cc(Cl)ccc23)CC1	3%	5%	2%	1%
Cc1ccccc1-c1cc2nc(C)c(C)c(=O)n2[nH]1	/	?	-22%	29%
